# According to PubChem BioAssay:
# “And” between values parts separate entries of the source, which are not always exact repeats. Equal values may be shown once. Where a structure was tested more than once in an assay, its records may differ in their call. The source made the active and inactive calls. No stated cut-off is given here; in the data, active means parasite load remaining mostly below about 12% (no sharp cut-off); inactive means mostly above about 10%.
# Test: P. berghei load reduction in hepatocytes – cell-based, HepG2, luciferase luminescence, HepG2 viability, primary screen (AID 624349);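 further: 100% = mean of DMSO negative control wells on the same plate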
# Conditions: P. berghei liver stage in HepG2, luciferase luminescence, concentration not given here; parasite load remaining: stronger effect = lower value; viability: measured here: HepG2 viability without parasites
SMILES,parasite load remaining,viability
CCC(=O)NCC[C@@H]1CCc2ccc3c(c21)CCO3,159% (inactive) and -0.665% (active),88.5% and 95.2%
C[C@@H]1[C@H](O)[C@@H](C)/C=C/C=C/C=C/C=C/C=C/C=C/C=C/[C@H](O[C@@H]2O[C@H](C)[C@@H](O)[C@H](N)[C@@H]2O)C[C@@H]2O[C@](O)(C[C@@H](O)C[C@@H](O)[C@H](O)CC[C@@H](O)C[C@@H](O)CC(=O)O[C@H]1C)C[C@H](O)[C@H]2C(=O)O,70.3% (inactive),129%
CN[C@H](CC(C)C)C(=O)N[C@H]1C(=O)N[C@@H](CC(N)=O)C(=O)N[C@H]2C(=O)N[C@H]3C(=O)N[C@H](C(=O)N[C@H](C(=O)O)c4cc(O)cc(O)c4-c4cc3ccc4O)[C@H](O)c3ccc(c(Cl)c3)Oc3cc2cc(c3O[C@@H]2O[C@H](CO)[C@@H](O)[C@H](O)[C@H]2O[C@H]2C[C@](C)(N)[C@H](O)[C@H](C)O2)Oc2ccc(cc2Cl)[C@H]1O,70.2% (inactive),74.3%
CC[C@@]1(O)C[C@H](O[C@H]2C[C@H](N(C)C)[C@H](O[C@H]3C[C@H](O)[C@H](O[C@H]4CCC(=O)[C@H](C)O4)[C@H](C)O3)[C@H](C)O2)c2c(cc3c(c2O)C(=O)c2c(O)cccc2C3=O)[C@H]1C(=O)OC,-0.835% (inactive),14.5%
C[C@H]1O[C@@H](O[C@H]2[C@@H](O)C[C@H](O[C@H]3[C@@H](O)C[C@H](O[C@H]4CC[C@@]5(C)[C@H](CC[C@@H]6[C@@H]5C[C@@H](O)[C@]5(C)[C@@H](C7=CC(=O)OC7)CC[C@]65O)C4)O[C@@H]3C)O[C@@H]2C)C[C@H](O)[C@@H]1O,-10.5% (inactive) and 8.38% (inactive),46.2% and 21%
CCC[C@@H]1C[C@@H](C(=O)N[C@@H]([C@H]2O[C@H](SC)[C@H](O)[C@@H](O)[C@H]2O)[C@H](C)Cl)N(C)C1,69.6% (inactive) and 41% (inactive),232% and 102%
C[C@H]1C[C@H]2[C@@H]3CCC4=CC(=O)C=C[C@]4(C)[C@@]3(F)[C@@H](O)C[C@]2(C)[C@@]1(O)C(=O)CO,183% (inactive) and 101% (inactive),104% and 71.8%
C=C(C)[C@@H]1CC[C@]2(C(=O)O)CC[C@]3(C)[C@H](CC[C@@H]4[C@@]5(C)CC[C@H](O)C(C)(C)[C@@H]5CC[C@]43C)[C@@H]12,-8.09% (active) and 64% (inactive),99.2% and 78.2%
CC(C)C[C@H]1C(=O)N2CCC[C@H]2[C@]2(O)O[C@](NC(=O)[C@@H]3C=C4c5cccc6[nH]c(Br)c(c56)C[C@H]4N(C)C3)(C(C)C)C(=O)N12,105% (inactive),88.9%
CCC[C@@H]1C[C@@H](C(=O)N[C@@H]([C@H]2O[C@H](SC)[C@H](O)[C@@H](O)[C@H]2O)[C@@H](C)O)N(C)C1,63.5% (inactive),128%
COc1ccc([C@@H]2CC(=O)c3c(O)cc(O[C@@H]4O[C@H](CO[C@@H]5O[C@@H](C)[C@H](O)[C@@H](O)[C@H]5O)[C@@H](O)[C@H](O)[C@H]4O)cc3O2)cc1O,169% (inactive),116%
N=c1ccn2c(n1)O[C@H]1[C@H](O)[C@@H](CO)O[C@H]12,29.5% (inactive),73.5%
O=C(O)c1cc(=O)c2ccccc2[nH]1,196% (inactive),68.4%
C[C@H](CCC(=O)O)[C@H]1CC[C@H]2[C@@H]3[C@H](O)C[C@@H]4C[C@H](O)CC[C@]4(C)[C@H]3CC[C@]12C,42% (inactive) and 91.9% (inactive),46.4% and 85.3%
